{"source": "the supplement of paper PMC13380429", "data": [{"tested_on": "Vero E6 infected with SARS-CoV-2", "experiment": "morphology score (similarity to uninfected cells); higher = more like uninfected cells", "conditions": "24 h", "values": [{"compound": "CC(=O)N[C@H](Cc1ccc2ccccc2c1)C(=O)N[C@H](Cc1ccc(Cl)cc1)C(=O)N[C@H](Cc1cccnc1)C(=O)N[C@@H](CO)C(=O)N[C@@H](Cc1ccc(NC(=O)[C@@H]2CC(=O)NC(=O)N2)cc1)C(=O)N[C@H](Cc1ccc(NC(N)=O)cc1)C(=O)N[C@@H](CC(C)C)C(=O)N[C@@H](CCCCNC(C)C)C(=O)N1CCC[C@H]1C(=O)N[C@H](C)C(N)=O", "note": "[degarelix] (10 µM)", "morphology score": -0.277}, {"compound": "Cn1nnc(-c2ccc(-c3ccc(N4C[C@H](COP(=O)(O)O)OC4=O)cc3F)cn2)n1", "note": "[tedizolid-phosphate] (10 µM)", "morphology score": 0.194}, {"compound": "O=C(CN1CCN(Cc2ccc3c(c2)OCO3)CC1)N1c2ccccc2Sc2ccccc21", "note": "[fenoverine] (10 µM)", "morphology score": 0.02}, {"compound": "CCS(=O)(=O)N1CCC([C@@H](C)n2c(C)c(C(=O)NCc3c(OC)cc(C)[nH]c3=O)c3ccccc32)CC1", "note": "(10 µM)", "morphology score": -0.000259}, {"compound": "COc1ccc(C(CN(C)C)C2(O)CCCCC2)cc1", "note": "(centres undefined) [venlafaxine] (10 µM)", "morphology score": 0.00722}, {"compound": "CC(=O)N(OCc1ccccc1)[C@@H]1c2cc(C#N)ccc2OC(C)(C)[C@H]1O", "note": "(10 µM)", "morphology score": 0.159}, {"compound": "O=P(O)(O)CN(CCN(CP(=O)(O)O)CP(=O)(O)O)CP(=O)(O)O", "note": "(10 µM)", "morphology score": 0.137}, {"compound": "CN1CCN(C(c2ccccc2)c2ccccc2)CC1", "note": "[cyclizine] (10 µM)", "morphology score": -0.126}, {"compound": "Cc1cc(N)c2ccccc2[n+]1CCCCCCCCCC[n+]1c(C)cc(N)c2ccccc21", "note": "[dequalinium] (10 µM)", "morphology score": 0.175}, {"compound": "OC[C@@H](O)[C@H]1O[C@@H]2O[C@H](C(Cl)(Cl)Cl)O[C@@H]2[C@H]1O", "note": "[chloralose] (10 µM)", "morphology score": 0.162}, {"compound": "CCOCCn1c(C2CCN(CCc3ccc(C(C)(C)C(=O)O)cc3)CC2)nc2ccccc21", "note": "[bilastine] (10 µM)", "morphology score": 0.144}, {"compound": "C=C(C)[C@@H]1CC=C(CO)CC1", "note": "[perillyl-alcohol] (10 µM)", "morphology score": 0.0351}, {"compound": "Oc1ccc2c3c1O[C@H]1c4[nH]c5ccccc5c4C[C@@]4(O)[C@@H](C2)N(CC2CC2)CC[C@]314", "note": "[naltrindole] (10 µM)", "morphology score": -0.0968}, {"compound": "Cc1ccc(S(=O)(=O)NCl)cc1", "note": "[chloramine-T] (10 µM)", "morphology score": 0.043}, {"compound": "CCCCCCCCc1ccc(CCC(N)(CO)CO)cc1", "note": "[fingolimod] (10 µM)", "morphology score": 0.717}, {"compound": "O=C1C(Cl)=C(NCCN2CCOCC2)C(=O)c2ncccc21", "note": "(0.833333 µM)", "morphology score": 0.143}, {"compound": "COc1cc2c(cc1Cc1cccc(Cl)c1F)c(=O)c(C(=O)O)cn2[C@H](CO)C(C)C", "note": "[elvitegravir] (10 µM)", "morphology score": 0.0588}, {"compound": "CCn1c(=O)c(-c2cc[nH]n2)cc2c(C)nc(N)nc21", "note": "[voxtalisib] (0.833333 µM)", "morphology score": 0.00591}, {"compound": "O=C(O)c1ccc(N2N=C(Cc3ccccc3)/C(=C\\c3ccc(-c4ccccc4F)o3)C2=O)cc1", "note": "(10 µM)", "morphology score": -0.0825}, {"compound": "COc1cc(OC)c(/C=C2/C(=O)Nc3ccccc32)c(OC)c1", "note": "(10 µM)", "morphology score": -0.0269}, {"compound": "CC(=O)[C@H]1CC[C@H]2[C@@H]3CC[C@H]4C[C@](C)(O)CC[C@]4(C)[C@H]3CC[C@]12C", "note": "[ganaxolone] (10 µM)", "morphology score": -0.0442}, {"compound": "O=C(NCc1ccc2c(c1)OCO2)c1c(Cl)cccc1Cl", "note": "[alda-1] (10 µM)", "morphology score": 0.107}, {"compound": "CN1CCCN(C(c2ccccc2)c2ccc(Cl)cc2)CC1", "note": "(centres undefined) [homochlorcyclizine] (10 µM)", "morphology score": 0.29}, {"compound": "CCn1nc(C)c2c1C(c1ccccc1)=NCC(=O)N2", "note": "[ripazepam] (10 µM)", "morphology score": 0.0297}, {"compound": "O=C1C=Cc2cc(Br)ccc2C1=O", "note": "[bonaphthone] (10 µM)", "morphology score": -0.0263}, {"compound": "CN1CCN(c2cc3c(cc2F)c(=O)c(C(=O)O)cn3-c2ccc(F)cc2)CC1", "note": "[difloxacin] (10 µM)", "morphology score": -0.0785}, {"compound": "CN(C)c1nc(N(C)C)nc(N(C)C)n1", "note": "[altretamine] (10 µM)", "morphology score": -0.171}, {"compound": "Nc1ncnc2[nH]nc(Nc3ccc(F)cc3)c12", "note": "(0.833333 µM)", "morphology score": -0.00281}, {"compound": "CCNC(=O)/C=C/c1cccc(Br)c1", "note": "[cinromide] (10 µM)", "morphology score": 0.135}, {"compound": "N#CC[C@@H](C1CCCC1)n1cc(-c2ncnc3[nH]ccc23)cn1", "note": "[ruxolitinib-(S)] (10 µM)", "morphology score": 0.62}, {"compound": "CC(C)(C)NCC(O)CSc1nc(-c2ccc(C(N)=O)s2)cs1", "note": "(centres undefined) [arotinolol] (10 µM)", "morphology score": 0.0582}, {"compound": "CC(C)(C(=O)NCC(F)(F)C(F)(F)F)C(=O)N[C@@H]1C(=O)Nc2ccccc2-c2ccccc21", "note": "(10 µM)", "morphology score": 0.217}, {"compound": "Nc1ccc([As](=O)(O)O)cc1", "note": "[arsanilic-acid] (10 µM)", "morphology score": -0.00345}, {"compound": "C[C@@]1(F)[C@H](O)[C@@H](CO)O[C@H]1n1ccc(N)nc1=O", "note": "(10 µM)", "morphology score": 0.0439}, {"compound": "O=C(Nc1ccc(Br)cc1)c1cc(Br)cc(Br)c1O", "note": "[tribomsalan] (10 µM)", "morphology score": 0.043}, {"compound": "O[C@H]1[C@H](O)[C@@H](O)[C@H](O)[C@@H](O)[C@H]1O", "note": "[inositol] (10 µM)", "morphology score": -0.166}, {"compound": "CCCC(C)C1(CC)C(=O)NC(=S)NC1=O", "note": "(centres undefined) [thiopental] (10 µM)", "morphology score": 0.132}, {"compound": "C[C@@H]1[C@H](O)[C@@H](C)/C=C/C=C/C=C/C=C/C=C/C=C/C=C/[C@H](O[C@@H]2O[C@H](C)[C@@H](O)[C@H](N)[C@@H]2O)C[C@@H]2O[C@](O)(C[C@@H](O)C[C@@H](O)[C@H](O)CC[C@@H](O)C[C@@H](O)CC(=O)O[C@H]1C)C[C@H](O)[C@H]2C(=O)O", "note": "[amphotericin-b] (10 µM)", "morphology score": 0.132}, {"compound": "O=C1C(=Cc2cccnc2)C(=O)c2ccccc21", "note": "(10 µM)", "morphology score": 0.19}]}]}
